Assay results as given in publication PMC4102417.

System: murine 3T3 fibroblasts
Experiment: primary screen, percent viability or growth; higher = less effect of the substance
Method: Similarly, for measuring the cytotoxicity concentration (CC50) for 3T3 fibroblast cells, cultures were incubated with drugs for 72 hours and developed using Alamar Blue (Alamar Biosciences Inc, Sacramento, CA) as previously described.

| Structure (SMILES) | Mammalian (3T3) cell % growth at 10 uM |
| --- | --- |
| CCc1nc(N)nc(N)c1-c1ccc(Cl)cc1 | 97.6% |
| Cl.Fc1ccc(C2CCNCC2COc2ccc3c(c2)OCO3)cc1 (stereo not shown) | 100% |
| CNC1CCC(c2ccc(Cl)c(Cl)c2)c2ccccc21.Cl (stereo not shown) | 100% |
| CC12CCC3C(CCC4CC(O)CCC43C)C1CCC2=O (stereo not shown) | 100% |
| O=C(Nc1ccc([N+](=O)[O-])cc1Cl)c1cc(Cl)ccc1O | 10.5% |
| Cc1ccc(C(=O)C(C)CN2CCCCC2)cc1 (stereo not shown) | 0.2% |
| CN(C)CCCN1c2ccccc2CCc2ccc(Cl)cc21.Cl | 84.6% |
| CC(C)C[C@H]1C(=O)N2CCC[C@H]2[C@]2(O)O[C@](NC(=O)[C@@H]3C=C4c5cccc6[nH]c(Br)c(c56)C[C@H]4N(C)C3)(C(C)C)C(=O)N12.CS(=O)(=O)O | 92.1% |
| CC(=O)Oc1cc2c(c(C)c1OC(C)=O)CC=C1C2(C)CCC2(C)C3CC(C)(C(=O)O)CCC3(C)CCC12C (stereo not shown) | 0.6% |
| Cc1cccc2c3c(ccc12)C1=C(C(=O)C3=O)[C@@H](C)CO1 | 77.1% |
| CC1=CC(=O)C2C(C)(C)CCCC2(C)C1(O)CCc1ccoc1 (stereo not shown) | 75.8% |
| O=c1[nH]c(=O)n([C@H]2C[C@H](O)[C@@H](CO)O2)cc1F | 86.2% |
| CC(C)COCC(CN(Cc1ccccc1)c1ccccc1)N1CCCC1.Cl (stereo not shown) | 89.6% |
| CC(CC(O)C1OC1(C)C)C1CCC2(C)C3=CCC4C(C)(C)C(=O)CCC4(C)C3CCC12C (stereo not shown) | 100% |
| Cc1cc2nc3c(=O)[nH]c(=O)nc-3n(C[C@H](O)[C@H](O)[C@H](O)CO)c2cc1C | 0.9% |
| O=c1c(-c2ccc(O)cc2)coc2cc(O)cc(O)c12 | 100% |
| CCC1(O)CC(O)c2c(cc3c(c2O)C(=O)c2c(O)ccc(O)c2C3=O)C1C(=O)OC (stereo not shown) | 46.5% |

| Structure (SMILES) | Mammalian (3T3) cell % growth at 10 uM |
| --- | --- |
| O=c1[nH]c2ccccc2n1C1CCN(CCCC(c2ccc(F)cc2)c2ccc(F)cc2)CC1 | 8.1% |
| CN(C)CC/C=C1/c2ccccc2Sc2ccc(Cl)cc21 | 97.1% |
| CCCOc1ccc2nc(NC(=O)OC)[nH]c2c1 | 52.8% |
| O=C(O)/C=C/c1ccc(O)c(O)c1 | 2.5% |
| C=C1C(=O)O[C@H]2[C@H]1CC/C(C)=C/CC[C@@]1(C)O[C@@H]21 | 0.7% |
| COc1ccc(-c2cc(=O)c3ccccc3o2)cc1OC | 86.4% |
| COc1cc2c(cc1OC)C1C(=O)c3c(cc4c(c3O)C=CC(C)(C)O4)OC1CO2 (stereo not shown) | 34.3% |
| CCCC(C(=O)OCCN(CC)CC)(c1ccccc1)c1ccccc1 | 100% |
| CO[C@H]1C[C@H](O[C@H]2[C@H](C)[C@@H](O[C@@H]3O[C@H](C)C[C@H](N(C)C)[C@H]3O)[C@@H](C)C[C@@]3(CO3)C(=O)[C@H](C)[C@@H](O)[C@@H](C)[C@@H](C)OC(=O)[C@@H]2C)O[C@@H](C)[C@@H]1O.O=P(O)(O)O | 100% |
| COc1cc(O)c(C(=O)/C=C/c2ccc(O)c(OC)c2)c(OC)c1 | 10.2% |
| NC(=O)c1cc([N+](=O)[O-])cc([N+](=O)[O-])c1 | 97.2% |
| Clc1ccccc1C(c1ccccc1)(c1ccccc1)n1ccnc1 | 100% |
| CSc1ccc2c(c1)C(N1CCN(C)CC1)Cc1ccccc1S2.O=C(O)/C=C\C(=O)O (stereo not shown) | 69.6% |
| C=CC(C1=CC(=O)C(OC)=CC1=O)c1ccccc1 (stereo not shown) | 0.9% |
| COc1cc([C@@H]2c3cc4c(cc3[C@@H](O[C@@H]3O[C@@H]5CO[C@@H](c6cccs6)O[C@H]5[C@H](O)[C@H]3O)[C@H]3COC(=O)[C@H]23)OCO4)cc(OC)c1O | 50.4% |
| CC(=O)OC1CCC2(C)C(CC(OC(C)=O)C3(C)C2CCC2(C)C(c4ccoc4)OC(=O)C4OC423)C1(C)C (stereo not shown) | 96.7% |
| CN(C)CCCN1c2ccccc2Sc2ccccc21.Cl | 98.7% |
